“And” between values parts separate entries of the source, which are not always exact repeats. Identical values can stand only once. Values without a mark were called inactive. Results filed as inconclusive are left out. Entries that show only a call come without a potency. The source made the active and inactive calls. Unless noted, calls come from the whole dose curve; as a rule, active = well fitted curve in the direction sought with a large enough effect in the repeat runs; inconclusive = weak or mixed curves; inactive = no such curve, though single readings can be large; an effect the other way counts as inactive or inconclusive.
Key:
[1] = qHTS assay for small molecules that induce genotoxicity in human embryonic kidney cells expressing luciferase-tagged ATAD5 - cell viability (AID 651634; calls by dose curve; note: nearly all actives have a fitted effect of over 25% in size; note: potency is the fitted concentration of half-maximal effect)
In short: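 Cytotoxicity counter-readout: after 15.5 hr compound treatment at 37C, live-cell protease activity in ATAD5-luciferase HEK293T cells measured by CellTiter-Fluor fluorescence, 30 min development at 37C.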

[2] = qHTS assay for small molecule disruptors of the mitochondrial membrane potential - cell viability (AID 720634; calls by dose curve; note: nearly all actives have a fitted effect of over 20% in size; note: potency is the fitted concentration of half-maximal effect)
In short: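 Cytotoxicity was quantified from ATP content by CellTiter-Glo luminescence in the same wells as the MMP dye read-out. HepG2 (2,000 cells/well) were plated overnight and exposed to compounds for 1 hr at 37 C.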

[3] = qHTS assay to test for compound auto fluorescence at 590 nm (red) in HepG2 cells (AID 720674)
In short: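 We screened compounds on adherent HepG2 cells, incubating them for an hour at 37 C in 5% CO2 before reading emission at 590 nm under 540 nm excitation; values reflect equivalence to Rose Bengal sodium fluorescence.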

[4] = qHTS assay to test for compound auto fluorescence at 535 nm (green) in HepG2 cells (AID 720675)
[5] = qHTS assay to test for compound auto fluorescence at 460 nm (blue) in HEK293 cells (AID 720678)
In short: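 Auto fluorescence in the blue band was quantified as triamterene equivalency. HEK293 cells were seeded at 2,000/well, dosed after a 4-5 hr attachment, and kept overnight at 37C before the 405/460 nm reading.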

[6] = qHTS assay to test for compound auto fluorescence at 590 nm (red) in HEK293 cells (AID 720679)
In short: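 Autofluorescence equivalency to Rose Bengal sodium, 540/590nm, in HEK293 cells exposed overnight to 23 nL compound per well.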

[7] = qHTS assay to test for compound auto fluorescence at 535 nm (green) in HEK293 cells (AID 720680)
[8] = qHTS assay to test for compound auto fluorescence at 460 nm (blue) in HEK293 cell free culture (AID 720681)
In short: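 Blue fluorescence (Ex 405/Em 460 nm, triamterene-equivalent) was read immediately after pin transfer of compound or DMSO into medium (DMEM, 10% FBS) without cells.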

[9] = qHTS assay to test for compound auto fluorescence at 535 nm (green) in HEK293 cell free culture (AID 720682)
In short: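 Intrinsic compound fluorescence is measured in culture medium containing 10% FBS, with excitation at 485 nm and detection at 535 nm, referenced to fluorescein.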

[10] = qHTS assay to test for compound auto fluorescence at 590 nm (red) in HEK293 cell free culture (AID 720683)
In short: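 Red-channel autofluorescence of compounds in culture medium (DMEM, 10% FBS), no cells, measured at 540/590 nm. Rose Bengal sodium is the reference fluorophore for equivalence.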

[11] = qHTS assay to test for compound auto fluorescence at 590 nm (red) in HepG2 cell free culture (AID 720684)
In short: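 Cell-free; medium MEM + 10% FBS; compound or DMSO added by pintool; read Ex 540/Em 590 nm; Rose Bengal sodium as red reference fluorophore.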

[12] = qHTS assay to test for compound auto fluorescence at 460 nm (blue) in HepG2 cell free culture (AID 720685)
In short: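 Cell-free plates of MEM plus 10% FBS received 23 nL compound or DMSO vehicle; blue-channel (405/460 nm) intensity scored against triamterene as reference fluorophore.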

[13] = qHTS assay to test for compound auto fluorescence at 535 nm (green) in HepG2 cell free culture (AID 720686)
[14] = qHTS assay to test for compound auto fluorescence at 460 nm (blue) in HepG2 cells (AID 720687)
In short: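 Blue-channel autofluorescence (Ex/Em 405/460 nm, triamterene-equivalent) was measured after 1 hr compound exposure at 37 C, 5% CO2. Cells were HepG2, plated overnight at 37 C in MEM plus 10% FBS.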

[15] = molecular target: Glucocorticoid receptor (Homo sapiens) (UniProt P04150); test: qHTS assay to identify small molecule agonists of the glucocorticoid receptor (GR) signaling pathway (AID 720691; active = well fitted activation curve with a large enough effect in the signal ratio in the repeat runs, not every such curve was filed as active; the % refers to the signal ratio; note: potency is the fitted concentration of half-maximal effect)
In short: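 Agonist-mode qHTS in HeLa cells stably expressing a glucocorticoid-response-element beta-lactamase reporter. Fluorescence intensity read with FRET substrate (2 h, room temperature) after 18 h compound treatment at 37 C.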

[16] = qHTS assay for small molecules that induce genotoxicity in human embryonic kidney cells expressing luciferase-tagged ATAD5 (AID 651632); note: nearly all actives have a fitted effect of over 15% in size
In short: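 A rise in luciferase signal from ATAD5-tagged HEK293T cells marks genetic stress. Cells were exposed to compounds for 16 hr at 37C, 5% CO2, then luciferase was quantified after a 30 min room-temperature incubation with Amplite.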

[17] = qHTS assay for small molecule disruptors of the mitochondrial membrane potential (AID 720635); note: potency is the fitted concentration of half-maximal effect
In short: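 Mitochondrial membrane potential tracked with Mito-MPS dye, red aggregates (ex 540/em 590 nm) against green monomers (ex 490/em 535 nm). Compound treatment 1 hr at 37C, dye 30 min in HepG2.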

[18] = molecular target: Glucocorticoid receptor (Homo sapiens) (UniProt P04150); test: qHTS assay to identify small molecule antagonists of the glucocorticoid receptor (GR) signaling pathway (AID 720692; active = well fitted inhibition curve with a large enough effect in the signal ratio in the repeat runs, not every such curve was filed as active; the % refers to the signal ratio; note: potency is the fitted concentration of half-maximal effect)
In short: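 Inhibition of dexamethasone-driven (5 nM final) beta-lactamase expression was measured in GRE-reporter HeLa cells over 18 h at 37C. Fluorescence was read after 2 h with the B/G FRET substrate at room temperature.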

[19] = qHTS assay for small molecule agonists of the p53 signaling pathway - cell viability (AID 651633; calls by dose curve; note: nearly all actives have a fitted effect of over 30% in size; note: potency is the fitted concentration of half-maximal effect)
In short: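 Viability counter-read: CellTiter-Glo luminescence (30 min, room temperature) in the same p53RE-bla plates. These plates had been exposed to compounds for 16 h at 37 C.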

Sequence of Glucocorticoid receptor (Homo sapiens) (P04150 whole entry, looked up): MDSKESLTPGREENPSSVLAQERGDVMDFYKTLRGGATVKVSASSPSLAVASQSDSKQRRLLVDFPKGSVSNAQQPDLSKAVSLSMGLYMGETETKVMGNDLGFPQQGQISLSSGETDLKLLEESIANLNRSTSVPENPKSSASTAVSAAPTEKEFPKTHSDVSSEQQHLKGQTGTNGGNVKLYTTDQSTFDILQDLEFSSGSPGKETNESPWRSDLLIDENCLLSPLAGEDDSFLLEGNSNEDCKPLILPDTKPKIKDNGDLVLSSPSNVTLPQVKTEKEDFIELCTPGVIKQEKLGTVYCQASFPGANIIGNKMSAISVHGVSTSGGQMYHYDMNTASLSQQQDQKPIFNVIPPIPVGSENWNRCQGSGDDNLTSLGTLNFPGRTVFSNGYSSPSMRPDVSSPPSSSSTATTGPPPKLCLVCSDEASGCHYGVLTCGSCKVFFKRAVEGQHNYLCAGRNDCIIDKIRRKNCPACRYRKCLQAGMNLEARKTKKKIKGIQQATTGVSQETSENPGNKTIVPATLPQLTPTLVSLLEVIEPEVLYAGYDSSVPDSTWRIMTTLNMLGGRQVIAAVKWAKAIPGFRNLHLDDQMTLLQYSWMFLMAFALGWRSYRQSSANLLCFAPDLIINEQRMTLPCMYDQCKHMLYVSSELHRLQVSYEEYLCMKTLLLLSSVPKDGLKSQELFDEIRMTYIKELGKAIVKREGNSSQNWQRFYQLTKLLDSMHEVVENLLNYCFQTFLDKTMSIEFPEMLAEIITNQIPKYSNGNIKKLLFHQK

Structure (SMILES) | Potency [1] | Potency [2] | outcome [3] | outcome [4] | Potency [5] | outcome [6] | outcome [7] | Potency [8] | outcome [9] | outcome [10] | outcome [11] | Potency [12] | outcome [13] | Potency [14] | Potency [15] | Potency [16] | Potency [17] | Potency [18] | Potency [19]
CCCSP(=O)(OCC)SCCC | inactive | inactive | inactive | inactive | inactive | inactive | inactive | inactive | inactive | inactive | inactive | inactive | inactive | inactive | inactive |  |  |  | 
CCCCCCCCCCCCCCCCCCn1cc[n+](C)c1 | inactive |  | inactive | inactive | inactive | inactive | inactive | inactive | inactive | inactive | inactive | inactive |  | inactive | inactive | inactive | 9.63 µM (active) |  | 
CCCCCCCCCCCCBr | inactive |  |  | inactive | inactive | inactive | inactive | inactive | inactive | inactive |  | inactive | inactive | inactive | inactive | inactive | 27.3 µM (active) | inactive | 
[Hg+2].[I-].[I-] | 61.1 µM (active) | 48.6 µM (active) | inactive | inactive | inactive | inactive | inactive | inactive |  | inactive | inactive | inactive | inactive | inactive |  |  | 17.2 µM (active) |  | 61.1 µM (active)
O=c1[nH]c2ccccc2n1CCCN1CCC(n2c(=O)[nH]c3cc(Cl)ccc32)CC1 |  | inactive | inactive | inactive | inactive | inactive | inactive | inactive | inactive | inactive |  | inactive |  | inactive | inactive |  | inactive |  | inactive
C[C@H]1CC[C@@H]2[C@@H](C)[C@H]3[C@H](C[C@H]4[C@@H]5CC=C6CC(O[C@@H]7O[C@H](CO)[C@H](O)[C@H](O[C@@H]8O[C@H](CO)[C@@H](O)[C@H](O)[C@H]8O)[C@H]7O[C@H]7O[C@@H](C)[C@H](O)[C@@H](O)[C@H]7O)CC[C@]6(C)[C@H]5CC[C@]34C)N2C1 (stereo partly drawn) | 26.6 µM (active) and 63.1 µM (active) | 18.8 µM (active) and 70.8 µM (active) | inactive | inactive | inactive | inactive | inactive | inactive | inactive | inactive | inactive |  | inactive | inactive | inactive |  | 18.8 µM (active) and 35.5 µM (active) | inactive | 
CN(C)c1ccc(N=Nc2ccccc2)cc1 | 68.7 µM (active) | 48.6 µM (active) |  | inactive | inactive | inactive | inactive | inactive |  | inactive | inactive | inactive | inactive | inactive | inactive |  |  | inactive | inactive
C[C@@H]1CC[C@@]2(OC1)O[C@H]1[C@@H](O)[C@H]3[C@@H]4CC[C@H]5C[C@@H](O[C@@H]6O[C@H](CO)[C@H](O[C@@H]7O[C@H](CO)[C@@H](O)[C@H](O[C@@H]8OC[C@@H](O)[C@H](O)[C@H]8O)[C@H]7O[C@@H]7O[C@H](CO)[C@@H](O)[C@H](O[C@@H]8O[C@H](CO)[C@@H](O)[C@H](O)[C@H]8O)[C@H]7O)[C@H](O)[C@H]6O)[C@H](O)C[C@]5(C)[C@H]4CC[C@]3(C)[C@H]1[C@@H]2C | 64.9 µM (active) | 18.3 µM (active) | inactive | inactive | inactive | inactive | inactive | inactive | inactive | inactive | inactive |  | inactive | inactive |  |  | 4.59 µM (active) |  | 23 µM (active)
O=[N+]([O-])O.O=[N+]([O-])O.[Cd] | 1.22 µM (active) |  | inactive | inactive | inactive | inactive | inactive | inactive | inactive | inactive |  |  | inactive | inactive | 0.389 µM (active) |  |  | 43.6 µM (active) | 
N#C/C=C/C#N |  | inactive | inactive | inactive | inactive | inactive | inactive | inactive | inactive | inactive | inactive | inactive | inactive | inactive | inactive |  |  |  | inactive
O=C(Nc1ccc2[nH]ccc2c1)c1cc2cc(F)ccc2n1Cc1cccc(F)c1 |  |  |  | inactive | inactive | inactive | inactive | inactive |  | inactive | inactive | inactive | inactive | inactive |  | inactive | 0.686 µM (active) |  | 
CN(C)C(=S)S | inactive | inactive | inactive | inactive | inactive | inactive | inactive | inactive |  | inactive | inactive | inactive |  | inactive |  |  |  |  | inactive
[Cd+2].[Cl-].[Cl-] | 1.95 µM (active) and 1.22 µM (active) |  |  | inactive | inactive | inactive | inactive | inactive |  | inactive | inactive | inactive | inactive | inactive |  |  |  |  | 
O=C/C(Cl)=C(/Cl)C(=O)O | inactive | 61.1 µM (active) |  | inactive | inactive | inactive | inactive | inactive | inactive | inactive |  | inactive | inactive | inactive |  |  | 24.3 µM (active) and 38.6 µM (active) | 48.9 µM (active) and 49 µM (active) | inactive
CCOP(=O)(NC(C)C)Oc1ccc(SC)c(C)c1 (stereo not drawn) |  |  |  | inactive | inactive | inactive | inactive | inactive | inactive | inactive | inactive | inactive | inactive | inactive | inactive |  |  |  | 
CC(=O)[O-].CC(=O)[O-].O.O.[Cd+2] | 0.214 µM (active) |  | inactive | inactive | inactive | inactive | inactive | inactive | inactive | inactive | inactive |  | inactive | inactive |  |  |  |  | 

Source: PubChem BioAssay (Tox21)
